Assay results: PubChem BioAssay AID1259318 (Sanford-Burnham Center for Chemical Genomics, 2017)
In all, about 370,000 compounds went through this assay and about 3,000 (0.81%) were called active.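 Rule for the calls: active = activity above about 14% (limit read from the data; passing the limit was not always enough); inactive = the rest.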 Only a selection was taken, and actives are over-represented in it overall.

Each compound was assayed against Nuclear receptor subfamily 1 group D member 1 (Homo sapiens) (UniProt P20393) (assay: modulators of Rev-erb alpha DNA binding, primary screen, biochemical, FITC-DNA, fluorescence polarization, uHTS (AID 1259318;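 note: 0% = DMSO wells with 35 nM protein and 100% = DMSO wells with 750 nM protein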)). Settings: Rev-erbα–FITC-DNA binding, 90 min, at 10 µM, stronger effect = higher value.
Nuclear receptor subfamily 1 group D member 1 (Homo sapiens), sequence (P20393 whole entry, looked up): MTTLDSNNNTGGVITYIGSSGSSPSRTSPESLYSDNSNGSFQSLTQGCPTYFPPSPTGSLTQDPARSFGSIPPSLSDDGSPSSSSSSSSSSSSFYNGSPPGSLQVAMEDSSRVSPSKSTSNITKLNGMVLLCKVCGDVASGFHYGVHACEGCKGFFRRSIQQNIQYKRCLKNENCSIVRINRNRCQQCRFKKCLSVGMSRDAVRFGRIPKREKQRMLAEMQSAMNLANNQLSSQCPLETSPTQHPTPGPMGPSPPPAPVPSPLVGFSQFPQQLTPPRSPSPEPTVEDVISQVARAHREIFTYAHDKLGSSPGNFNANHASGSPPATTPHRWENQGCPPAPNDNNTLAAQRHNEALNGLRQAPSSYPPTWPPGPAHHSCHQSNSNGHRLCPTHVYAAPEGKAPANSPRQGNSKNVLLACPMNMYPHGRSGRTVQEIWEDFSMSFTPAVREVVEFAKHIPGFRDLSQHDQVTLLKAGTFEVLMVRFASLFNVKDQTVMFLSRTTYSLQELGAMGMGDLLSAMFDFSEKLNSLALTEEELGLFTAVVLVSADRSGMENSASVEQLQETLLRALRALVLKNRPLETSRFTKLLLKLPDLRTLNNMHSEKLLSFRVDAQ

activity, inactive:
O=[N+]([O-])/C=C1\CCCCCN1 -3.45%
Cc1ccc(N(CC(=O)Nc2cc(C)cc(C)c2)S(=O)(=O)c2cccc3nonc23)cc1 0.18%
CCn1c(SCC(C)=O)nc2sc3c(c2c1=O)CCCC3 -1.07%
C=CCN1[C@H](CC(C)C)COc2cccc(N3CCCC3)c2S1(=O)=O 5.72%
COC(=O)[C@]12CCCCC=C1N(Cc1ccccc1)C(=O)[C@H](CC(=O)NCc1ccc(C)o1)C2 -2.87%
Cn1c(=O)[nH]c(=O)c2c1nc(CN(Cc1ccccc1)Cc1ccccc1)n2CCN1CCOCC1 -1.09%
CC(C)C(C#CC1CC1)N(Cc1ccc2c(c1)OCO2)C(N)=NC(=O)/C=C/c1cccc(C(F)(F)F)c1 (stereo not drawn) -2.7%
c1cncc(CNc2ccnc(-c3ccc4c(c3)OCO4)n2)c1 3.58%
C[C@@H]1CN([C@@H](C)CO)S(=O)(=O)c2ccc(C#Cc3cccc(F)c3)cc2O[C@H]1CN(C)S(=O)(=O)c1cn(C)cn1 4.67%
CC1OC(O[C@H]2/C=C/C=C/C=C/C=C/C=C/C=C/C=C/[C@H](C)[C@@H](O)[C@@H](C)[C@H](C)OC(=O)CC(O)CC(O)CCC(O)C(O)CC(O)CC3(O)C[C@H](O)C(C(=O)O)C(C2)O3)C(O)[C@H](N)C1O (stereo partly drawn) 1.39%
O=C(CSc1ccc2nnc(-c3ccccc3)n2n1)N1CCCc2ccccc21 -1.89%
CC1CCCC(NC(=O)CSc2nccn2C)C1C (stereo not drawn) -3.46%
O=c1cc(Cl)c2ccccc2n1-c1ccccc1 -2.63%
O=c1ccc2c(-c3ccccc3S(=O)(=O)O)c3ccc(O)c(O)c3oc-2c1O -56.3%
CC[C@H](NC(=O)[C@H](Cc1ccccc1)NC(=O)[C@H]1O[C@@H](n2cnc3c(=O)[nH]c(N)nc32)[C@H](O)[C@@H]1O)c1ccccc1 1.57%
COc1ccc(CCNC(=O)CSc2nc3c([nH]2)c(=O)n(C)c(=O)n3C)cc1 -0.29%
O=C(NCc1ccc2c(c1)OCO2)c1c(O)nc2sccn2c1=O -1.37%
O=C(O)c1ccn(COc2ccc(Br)cc2)n1 -0.74%
CCn1c(=O)c2ccccc2n(CC(=O)N2CCCc3ccccc32)c1=O -3.6%
COC(=O)c1ccc(CN2CCCC(C(=O)Nc3cccc(-n4cnnn4)c3)C2)cc1 (stereo not drawn) 1.49%
COc1ccc(OCC(=O)Nc2cc(C)c(Cl)cc2OC)c([N+](=O)[O-])c1 1.26%
CN(C)S(=O)(=O)c1ccc(NC(=O)COC(=O)c2n[nH]c3ccccc23)cc1 1.34%
CCCCCCCCCCCCCCCC(=O)O[C@@H]1[C@@H](O)[C@@H](O)C([C@H](NC(=O)[C@@H]2C[C@@H](CCC)CN2C)[C@H](C)Cl)O[C@@H]1SC (stereo partly drawn) -0.49%
COC(=O)Cn1c(=NC(=O)CSCC(=O)Nc2cc(C)on2)sc2ccccc21 3.13%
Cc1ccc(NC(=O)c2cc(C)nn2-c2ccccc2)c(C)c1 2.36%
COc1ccccc1OCCNCC(O)COc1cccc2[nH]c3ccccc3c12 (stereo not drawn) 0.09%
O=S(=O)(c1ccccc1)N1CCC(c2nc3ccccc3o2)CC1 -9.25%
CC(=O)OCC(=O)[C@@]1(O)CCC2C3CCC4=CC(=O)C=C[C@]4(C)[C@@]3(F)[C@@H](O)C[C@@]21C (stereo partly drawn) -0.05%
NC(=O)c1ncn([C@@H]2O[C@H](C(=O)O)[C@@H](O)[C@H]2O)n1 -0.1%
Cc1sc2ncn(CC(=O)NCCCC(=O)N3CCN(c4ccccc4F)CC3)c(=O)c2c1C -0.15%
COc1ccc(C2(C#N)CCC(C(=O)O)CC2)cc1OC1CCCC1 (stereo not drawn) -2.5%
COc1ccc(CNS(=O)(=O)c2cc(Br)ccc2Br)cc1 6.25%
CCN(CC)S(=O)(=O)c1cccc(NC(=O)c2ccc(S(=O)(=O)N3CCCC3)cc2)c1 5.55%
CCc1cc(=O)oc2c(C)c(OCC(=O)N3CC[C@@]4(O)CCCC[C@H]4C3)ccc12 2.4%
O=C(COC(=O)c1cccc(Cl)c1Cl)NC1CCCCCC1 -4.74%
COc1ccc(OC)c(C2C3=C(N=c4s/c(=C\c5cccc(O)c5)c(=O)n42)c2ccccc2CC3)c1 (stereo not drawn) -1.04%
COCCCNC(=O)C1CCC(CNS(=O)(=O)c2ccc(OC)cc2)CC1 (stereo not drawn) -5.72%
FC(F)(F)c1cccc(NC(=S)OC2CCC23CCC(c2ccccc2)CC3)c1 (stereo not drawn) 5.79%
CCn1c(=O)n2n(c1=O)[C@@]1(C=C3CCCC[C@H]32)N=C(NC(=O)c2ccccc2)N(Cc2ccccc2)[C@H]1Cc1ccccc1 -9.89%
CN(C)S(=O)(=O)c1ccc(N2CCCC2)c(C(=O)NCc2ccccc2)c1 5%
Cc1noc(C)c1CCC(=O)O 4.26%
Clc1ccc(Cl)c(Oc2ccc(Oc3nc(Cl)ccc3Cl)cc2)n1 -2%
O=C(Nc1cc(S(=O)(=O)N2CCOCC2)ccc1OCC(F)(F)F)c1ccc(N2CCCC2=O)cc1 3.86%
O=C(O[C@@H]1[C@H](Cc2ccccc2)NS(=O)(=O)[C@H]2C[C@@H]3C=C[C@]12O3)c1ccccc1Br 4.17%

activity, active:
Cc1cc(N/C=C\C(=O)c2ccc(Cl)c(Cl)c2)no1 24.8%
O=C1Cc2ccccc2Sc2ccc(Cl)cc21 15.6%
COCc1cc(C)nc(SCC(=O)Nc2cccc(C)c2)c1C#N 20.6%
O=C1CCCC2=C1C(c1ccccc1)n1c(s/c(=C/c3cccc(F)c3)c1=O)=N2 (stereo not drawn) 35%
O=C(COC(=O)c1ccccc1SCC(=O)NC1CCCCC1)NC1CCCCC1 70.3%
C[n+]1ccc(/C=C/c2c[nH]c3ccccc23)cc1 169%
Cc1cc2cc3c(cc2nc1SCC(=O)Nc1c(C)cccc1C)CCC3 63.4%
CN1C(=O)c2cccc3c(N)ccc(c23)C1=O 275%
COC(=O)c1c(NC(C)=O)sc(C(=O)Nc2ccccc2OC)c1C 32.9%
